Compound activity deposited in PubChem BioAssay by National Center for Advancing Translational Sciences (NCATS).
DT40 TDP1 CPT = DT40-hTDP1 cell growth loss with CPT. Potency, µM (titrated, usually from 46.2 µM), for inactives: top-dose activity change, negative = growth inhibition, most hits filed as inhibitors. chicken DT40 Tdp1-/-;hTDP1 cells + 20 nM CPT, ATP luminescence, 48 h. 420,000 compounds, 12% hits. AID 686979; further: potency means the concentration at half of the fitted maximal effect; on the % scale 0 is the no-effect control and ±100 the full control effect; nearly all actives have a fitted effect of over 55% in size
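Chicken DT40 Tdp1-/- cells complemented with human TDP1, 400 cells/well, exposed to compounds plus 20 nM camptothecin for at least 48 h at 37 C; viability read as ATP content by CellTiter-Glo luminescence.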
TGFb inhibitor = inhibitors of TGF-b signaling; HepG2 CAGA-GFP TGF-b/SMAD3 reporter, GFP fluorescence, 18 h; TGF-beta stimulated, 500 pg/mL final; Potency, µM (titrated, usually from 46.1 µM), inactives show at the highest dose activity, negative = inhibition, actives largely listed as inhibitors; 410,000 compounds, 1.2% hits; AID 588855; further: potency means the concentration at half of the fitted maximal effect; on the % scale 0 is the no-effect control and ±100 the full control effect; nearly all actives have a fitted effect of over 65% in size
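First, reporter cells (HEPG2 CAGA-GFP) rested 2 h at 37 degrees C. Next, compounds were pinned in and TGF-beta added to 500 pg/mL final. After 18 h, GFP was imaged per cell and summed per well.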
TDP1 inh = blocks human tyrosyl-DNA phosphodiesterase 1. AID 485290. Potency, µM (highest dose often 130 µM), for the others: at the highest dose activity change, negative = inhibition, hits mostly inhibitors. Q9NUW8. 350,000 compounds, 0.28% hits. recombinant TDP1, AlphaScreen DNA substrate cleavage; further: potency means the concentration at half of the fitted maximal effect; on the % scale 0 is the no-effect control and ±100 the full control effect; nearly all actives have a fitted effect of over 40% in size
Target sequence (Q9NUW8 whole entry, looked up): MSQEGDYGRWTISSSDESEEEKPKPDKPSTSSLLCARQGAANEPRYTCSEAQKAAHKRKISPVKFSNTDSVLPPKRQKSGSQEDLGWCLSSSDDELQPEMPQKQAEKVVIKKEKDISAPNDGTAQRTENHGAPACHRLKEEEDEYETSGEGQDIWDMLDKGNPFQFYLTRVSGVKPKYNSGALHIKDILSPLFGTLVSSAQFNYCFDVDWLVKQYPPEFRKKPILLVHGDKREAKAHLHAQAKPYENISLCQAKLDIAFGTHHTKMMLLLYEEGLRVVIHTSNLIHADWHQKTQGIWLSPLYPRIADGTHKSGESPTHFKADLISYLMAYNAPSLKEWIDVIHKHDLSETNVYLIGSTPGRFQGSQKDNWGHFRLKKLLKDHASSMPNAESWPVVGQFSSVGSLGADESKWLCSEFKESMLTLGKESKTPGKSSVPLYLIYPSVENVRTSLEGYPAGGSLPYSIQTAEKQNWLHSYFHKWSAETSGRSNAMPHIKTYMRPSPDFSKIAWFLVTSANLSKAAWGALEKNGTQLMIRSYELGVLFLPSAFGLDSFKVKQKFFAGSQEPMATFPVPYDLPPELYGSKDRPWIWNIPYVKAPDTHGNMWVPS
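Recombinant E. coli-expressed Tdp1 (1 nM) preincubated with compound 15 min at RT, then 5'-biotin/3'-phosphotyrosine-FITC DNA substrate (15 nM) added for 5 min. AlphaScreen beads (10 ug/ml) added, 10 min RT; tyrosine-FITC cleavage read as signal loss.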
IL1B secr inh = inhibitors of inflammasome signaling (IL-1 beta secretion). THP-1 LPS/ATP IL-1B secretion, AlphaLISA, 16 h; active compounds read low. activity change, % at 57.5 µM. 360,000 compounds, 4.7% hits; in the data active means activity change below about -50%; inconclusive means mostly about -30% to -49%; further: on the % scale 0 is the no-effect control and ±100 the full control effect
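Secreted IL-1B measured by AlphaLISA bead assay after 16 h compound exposure of THP-1 cells; compounds (final up to 57.5 uM) added 1 h before LPS (250 ng/mL) and ATP (1.25 mM) stimulation; lower signal means less secretion.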
DT40 TDP1 no CPT = qHTS for Inhibitors of human tyrosyl-DNA phosphodiesterase 1 (TDP1): qHTS in cells in absence of CPT. DT40 Tdp1-/- hTDP1 cells, no CPT, ATP luminescence, 48 h. Potency, µM (titrated, usually from 46.2 µM), inactives show at the highest dose activity change, negative = growth inhibition, actives largely listed as inhibitors. 420,000 compounds, 15% hits. AID 686978, 2013; further: potency means the concentration at half of the fitted maximal effect; on the % scale 0 is the no-effect control and ±100 the full control effect; nearly all actives have a fitted effect of over 55% in size
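Chicken DT40 Tdp1-/- cells complemented with human TDP1, screened without camptothecin (DMSO vehicle only), 400 cells/well. Compounds pin-transferred, cells incubated at 37 °C for at least 48 hr. Growth read as ATP-dependent luminescence (CellTiter-Glo, 30 min at RT).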
HepG2 viability = counter-screen for TGF-b inhibitors: cytotoxicity in HepG2 cells; HepG2 CAGA-GFP viability, ATP luminescence, 18 h; 410,000 compounds, 0.76% hits; Potency, µM (titrated, usually from 46.1 µM), inactives show at the highest dose activity change, negative = cytotoxicity, hits mostly cytotoxic; AID 588856; further: potency means the concentration at half of the fitted maximal effect
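CellTiter-Glo luminescence gave cytotoxicity after 18 hours at 37 degrees C. The cells were HepG2 CAGA-GFP in 1% FBS DMEM, stimulated with 500 pg/mL TGF-beta after compound addition. %Activity was normalised to no-cell wells (complete cell-killing) and DMSO (no toxicity), and curves were fitted and classified.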
An asterisk follows results filed as active; ? = inconclusive; . = not tested or not shown; [ ] = dose if it differs, or a comment. Compounds with a hit are over-represented: about 19% of the library has one in this group of screens. Unless noted, the call rests on the fitted dose curve; in most records, active means well fitted curve in the direction sought with a large enough effect; inconclusive means small, poorly fitted or top-dose-only effect, or another doubt; inactive means no such curve, though single readings can be large; an effect the other way counts as inactive or inconclusive.

SMILES	DT40 TDP1 CPT	TGFb inhibitor	TDP1 inh	IL1B secr inh	DT40 TDP1 no CPT	HepG2 viability
Cc1ccc(-n2ncc3c(N(CCO)Cc4ccccc4)ncnc32)cc1	11.6µM*	?	7.8%	.	8.2µM*	-10.2%
CCOC(=O)N1CCN(C(=O)C(C)N(c2ccc(Oc3ccccc3)cc2)S(C)(=O)=O)CC1 (centres undefined)	?	-2.2%	3.3%	-29.7	13µM*	3.7%
COc1ccccc1CCNC(=O)C(=O)NCC(c1ccc2c(c1)OCO2)N1CCOCC1 (centres undefined)	?	-4.4%	4.4%	.	?	-17.9%
CCc1cc(C(=O)N2CCCC(C(=O)c3ccc(Oc4ccccc4)cc3)C2)n(C)n1 (centres undefined)	10.3µM*	?	2.7%	-60.7*	14.6µM*	-22.7%
COc1ccc(-c2cc(NC=O)c3ncc(-c4cccc(C(=O)N(C)C)c4)n3c2)cn1	23.1µM*	-22.4%	.	-7.8	16.4µM*	-8.4%
COC(=O)c1ccc(Oc2cc(C)nc(-n3nc(C)cc3C)n2)cc1	0.731µM*	?	4.0%	48.1	0.581µM*	-11.1%
Cc1ccc(NC(=O)c2sc3ncnc(N(C)C4CCCCC4)c3c2C)c(C)c1	?	1.8%	-1.5%	.	?	-1.7%
COc1ccc(Cl)cc1N1CCN(CCNC(=O)Nc2ccccc2C)CC1	-101.7%	?	6.2%	-76.8*	-95.2%	-48.0%
C[C@@]12C(=O)N(Cc3ccc(F)cc3)CC(=O)N1[C@H]1c3cc(Cl)ccc3OC[C@@H]1[C@@H]2c1ccccc1	23.1µM*	?	1.4%	?	18.4µM*	-13.5%
Cc1ccc2nc(C)c(CN3CCN(c4ccc([N+](=O)[O-])cc4Cl)CC3)n2c1	.	.	3.3%	.	.	.
CCc1cccc(NC(=O)CSc2nc3ccccc3nc2N2CCCCC2)c1	11.6µM*	-4.4%	-2.7%	.	16.4µM*	-15.7%
CCOc1ccccc1CNC(=O)CCc1cn(Cc2ccc(Cl)cc2)c2ccccc12	18.4µM*	-27.9%	7.7%	.	16.4µM*	-40.8%
COc1ccccc1C(=O)N(Cc1nc(-c2cccc(C)c2)no1)C(C)C	20.6µM*	-10.7%	2.3%	.	?	-18.2%
CCOC(=O)c1c(C)oc2nc(C)nc(NCC3CCN(Cc4cccc(Cl)c4)CC3)c12	-21.5%	-24.2%	4.2%	.	-19.2%	-4.4%
CCC(=O)Nc1nnc(S(=O)(=O)N(C)Cc2ccc(Cl)cc2)s1	3.3%	0.0%	8.5%	.	-9.8%	-7.5%
CCN1C(=O)[C@H]2[C@@H](c3ccc(OC)cc3)N[C@]3(CCCN(Cc4ccccc4)C3=O)[C@H]2C1=O	3.7%	-3.7%	.	17.2	?	10.9%
COC(=O)c1cc(Br)c(=O)n(CCC2=CCCCC2)c1	20.6µM*	0.5%	-2.2%	16.7	?	-4.6%
COCCn1cc(C(=S)N2CCOCC2)c2ccccc21	-28.5%	-8.7%	6.6%	23.9	4.8%	0.7%
CNC(=S)N=Nc1c(O)[nH]c2ccccc12	-6.8%	0.0%	2.6%	9.8	-6.4%	-18.7%
COC(=O)N1CCC2(CC1)CN(C(c1ccccc1)c1ccccc1)C2	-6.1%	.	.	.	?	.
O=C(NCCc1ccccc1)C(=O)NCC1CCCN1S(=O)(=O)c1cccs1 (centres undefined)	23.1µM*	-10.8%	1.2%	5.2	?	-11.1%
COc1ccc(NC(=O)/C=C/c2ccc(OC)c(OC)c2)cn1	-20.8%	-0.1%	6.0%	-8.2	?	-24.9%
CC(=O)CCSc1ncnc2sc(-c3ccccc3)cc12	?	?	1.9%	-90.9*	?	-19.8%
O=C(CNC(=O)c1ccc(F)cc1)OCc1cc(=O)n2nc(C3CC3)sc2n1	-14.6%	?	7.1%	.	-1.2%	-4.6%
CC(C)n1nc(C(=O)Nc2nc3ccc(S(C)(=O)=O)cc3s2)c2ccccc2c1=O	-13.7%	-22.4%	9.5%	4.0	-14.3%	-39.2%
SMILES	DT40 TDP1 CPT	TGFb inhibitor	TDP1 inh	IL1B secr inh	DT40 TDP1 no CPT	HepG2 viability
CCOC(=O)c1ccc(NC(=O)COc2cccc3c(=O)n(C)ccc23)cc1	20.6µM*	-8.7%	7.8%	.	18.4µM*	-23.4%
CCCOc1ccc(C(=O)Nc2cc(-c3nc4cc(C)cc(C)c4o3)ccc2C)cc1	6.9%	-8.4%	-4.0%[12.3 µM]	.	?	3.2%
O=C(c1cccn1-c1nnc(N2CCCCC2)s1)N1CCN(c2ccc(Cl)cc2)CC1	?	?	2.6%	.	25.9µM*	-9.0%
COc1cc(C2C(C#N)=C(C)NC3=C2C(=O)c2ccccc23)cc(OC)c1OC (centres undefined)	1.03µM*	?	2.8%	50.1	0.581µM*	-31.7%
C=C1C=C(C)n2ncc(C(=O)Nc3ccc(NC(C)=O)c(Cl)c3)c2N1	?	-3.5%	.	.	?	-13.4%
O=C(N/N=C/c1ccc(Br)s1)c1ccc([N+](=O)[O-])cc1	?	4.4%	-10.3%	-3.8	2.59µM*	-10.5%
CS(=O)(=O)N(Cc1ccco1)CC(O)Cn1cc(C=O)c2ccccc21 (centres undefined)	?	-10.5%	1.8%	3.8	-17.2%	-11.8%
CC(C)C1/C(=N/O)CC(c2ccccc2)NC1c1ccccc1 (centres undefined)	16.4µM*	25.4%	4.8%	-22.7	20.6µM*	1.9%
CSc1ncc(Cl)c(C(=O)Nc2ccc(C)c(C)c2)n1	-7.1%	-0.2%	.	17.6	-6.6%	3.3%
COc1ccccc1OCCn1c(CO)nc2ccccc21	-27.2%	23.9%	3.2%	-9.8	?	0.7%
